For 7 sequences, binding signal results are on record in publication PMC8384837, “Expanding the binding specificity for RNA recognition by a PUF domain”.

Holding throughout (experiment): yeast three-hybrid, YBZ-1, SC-Leu-His + 0.5 mM 3-AT, 4 days
What all share (conditions): tags: N-Gal4 AD-HA kept; label: inside an RPR1-promoter hybrid RNA with tandem MS2 sites; ssRNA

The target of one assay is T1, PUM1 PUF domain R6-WWG (Homo sapiens, UniProt Q14671 828-1176, N1043W;Y1044W;Q1047G).
T1 sequence: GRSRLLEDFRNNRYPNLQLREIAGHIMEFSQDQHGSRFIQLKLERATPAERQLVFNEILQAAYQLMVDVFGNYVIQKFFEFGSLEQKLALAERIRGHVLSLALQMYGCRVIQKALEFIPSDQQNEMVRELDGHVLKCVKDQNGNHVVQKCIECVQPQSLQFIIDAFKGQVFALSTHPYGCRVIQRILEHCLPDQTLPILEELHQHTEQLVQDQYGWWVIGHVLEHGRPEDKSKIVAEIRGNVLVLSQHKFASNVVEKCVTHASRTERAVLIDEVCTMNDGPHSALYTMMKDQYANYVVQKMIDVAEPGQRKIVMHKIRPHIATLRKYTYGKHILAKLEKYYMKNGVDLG
In a few lines: (§1)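 The interaction score is the log change in variant frequency from input to selection. Scores were computed in log2 with a pseudocount of 1 for absent variants, using Illumina sequencing of PCR-amplified repeat regions. The input came from four days on SC-Leu and the selection from four days on SC-Leu-His + 0.5 mM 3-AT. The cells were strain YBZ-1 (LexA–MS2 coat fusion, HIS3 reporter) co-expressing Pumilio-1 PUF domain libraries and matching RNA elements from a centromeric plasmid.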

The next assay concerns the target PUM1 PUF domain R3-TRH (Homo sapiens, UniProt Q14671 828-1176, C935T;Q939H). The method, boiled down:
as §1

In the next assay the target is PUM1 PUF domain R4-NPA (Homo sapiens, UniProt Q14671 828-1176, H972P;Q975A). In a few lines:
as §1

For the next assay, the target named is PUM1 PUF domain R8-HWI (Homo sapiens, UniProt Q14671 828-1176, N1122H;Y1123W;Q1126I). The method, boiled down:
as §1

For another assay, the target named is PUM1 PUF domain R2-LWQ (Homo sapiens, UniProt Q14671 828-1176, N899L;Y900W). The method, boiled down: as §1
The target in a further assay is PUM1 PUF domain R3-EHG (Homo sapiens, UniProt Q14671 828-1176, C935E;R936H;Q939G). In a few lines:
as §1

In another assay the target is PUM1 PUF domain R1-RYQ (Homo sapiens, UniProt Q14671 828-1176, S863R;R864Y). The method, boiled down:
as §1

Another assay deals with PUM1 PUF domain R4-DWG (Homo sapiens, UniProt Q14671 828-1176, N971D;H972W;Q975G). The method, boiled down:
as §1

The next assay has as its target PUM1 PUF domain R5-GKN (Homo sapiens, UniProt Q14671 828-1176, C1007G;R1008K;Q1011N). The method, boiled down: as §1
A further assay concerns the target PUM1 PUF domain R5-LNA (Homo sapiens, UniProt Q14671 828-1176, C1007L;R1008N;Q1011A). In a few lines:
as §1

The next assay addresses PUM1 PUF domain R4-WHG (Homo sapiens, UniProt Q14671 828-1176, N971W;Q975G). In a few lines: as §1
A further assay deals with PUM1 PUF domain R3-FSK (Homo sapiens, UniProt Q14671 828-1176, C935F;R936S;Q939K). The method, boiled down: as §1
Another assay has as its target PUM1 PUF domain R3-YYS (Homo sapiens, UniProt Q14671 828-1176, C935Y;R936Y;Q939S). In a few lines:
as §1

In the next assay the target is PUM1 PUF domain R1-SKR (Homo sapiens, UniProt Q14671 828-1176, R864K;Q867R). The method, boiled down:
as §1

The target of the next assay is T2, PUM1 PUF domain R6-YWL (Homo sapiens, UniProt Q14671 828-1176, N1043Y;Y1044W;Q1047L).
T2 sequence: T1 sequence with W216Y, G220L
The method, boiled down: as §1

Positions count from the first letter of the chain named.

Chain of PUM1 PUF domain R4-NPA (Q14671 828-1176 H972P/Q975A): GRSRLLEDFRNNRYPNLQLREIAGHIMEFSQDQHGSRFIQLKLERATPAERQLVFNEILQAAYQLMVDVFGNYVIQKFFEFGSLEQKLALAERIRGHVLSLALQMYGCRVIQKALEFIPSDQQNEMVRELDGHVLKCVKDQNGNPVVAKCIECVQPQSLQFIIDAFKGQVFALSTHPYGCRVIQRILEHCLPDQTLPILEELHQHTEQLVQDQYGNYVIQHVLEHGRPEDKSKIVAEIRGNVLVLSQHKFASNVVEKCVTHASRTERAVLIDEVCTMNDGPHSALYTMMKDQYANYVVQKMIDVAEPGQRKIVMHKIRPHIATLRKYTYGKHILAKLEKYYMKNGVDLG

Consider “GGCUAGAACUAGUGGAUCCCCCGGCGCCCGGCGGCUCGAGCCCGGGUAAGUGUAAAUAGUCUGCAUGCCGCCGGGCGCCAUGCCUGCAGGUCGACUCUAGAAAACAUG”, for which the binding signal is 4.79 log2 enrichment (interaction score) with PUM1 PUF domain R6-WWG; 4.48 log2 enrichment (interaction score) in the assay with PUM1 PUF domain R3-TRH; 1.59 log2 enrichment (interaction score) with PUM1 PUF domain R4-NPA; 3.85 log2 enrichment (interaction score) with PUM1 PUF domain R8-HWI; 1.66 log2 enrichment (interaction score) with PUM1 PUF domain R2-LWQ; 2.53 log2 enrichment (interaction score) in the assay with PUM1 PUF domain R3-EHG. Moreover, the figures for the binding signal with PUM1 PUF domain R1-RYQ and with PUM1 PUF domain R4-DWG were 2.21 log2 enrichment (interaction score) and 5.39 log2 enrichment (interaction score), respectively.

Take “GGCUAGAACUAGUGGAUCCCCCGGCGCCCGGCGGCUCGAGCCCGGGUAAGUGUUAAUAGUCUGCAUGCCGCCGGGCGCCAUGCCUGCAGGUCGACUCUAGAAAACAUG”: the binding signal was 3.34 log2 enrichment (interaction score) with PUM1 PUF domain R5-GKN and 4.02 log2 enrichment (interaction score) in the assay with PUM1 PUF domain R5-LNA.

With “GGCUAGAACUAGUGGAUCCCCCGGCGCCCGGCGGCUCGAGCCCGGGUAAGUGUAUAUAGUCUGCAUGCCGCCGGGCGCCAUGCCUGCAGGUCGACUCUAGAAAACAUG”, the binding signal with PUM1 PUF domain R4-NPA is 4 log2 enrichment (interaction score); with PUM1 PUF domain R4-WHG, 3.79 log2 enrichment (interaction score); with PUM1 PUF domain R4-DWG it was 4.56 log2 enrichment (interaction score).

Regarding “GGCUAGAACUAGUGGAUCCCCCGGCGCCCGGCGGCUCGAGCCCGGGUAAGUGUAAGUAGUCUGCAUGCCGCCGGGCGCCAUGCCUGCAGGUCGACUCUAGAAAACAUG”, the results for the binding signal with PUM1 PUF domain R3-FSK, in the assay with PUM1 PUF domain R3-EHG and with PUM1 PUF domain R3-YYS were 4.08 log2 enrichment (interaction score), 4.29 log2 enrichment (interaction score) and 6.91 log2 enrichment (interaction score), respectively.

On to “GGCUAGAACUAGUGGAUCCCCCGGCGCCCGGCGGCUCGAGCCCGGGUAAGUGUAAAUCGUCUGCAUGCCGCCGGGCGCCAUGCCUGCAGGUCGACUCUAGAAAACAUG”, for which the binding signal with PUM1 PUF domain R1-SKR is 3.09 log2 enrichment (interaction score); with PUM1 PUF domain R1-RYQ it was 5.27 log2 enrichment (interaction score).

In the case of “GGCUAGAACUAGUGGAUCCCCCGGCGCCCGGCGGCUCGAGCCCGGGUAAGUGUCAAUAGUCUGCAUGCCGCCGGGCGCCAUGCCUGCAGGUCGACUCUAGAAAACAUG”, the binding signal in the assay with PUM1 PUF domain R5-GKN was 1.57 log2 enrichment (interaction score).

For the sequence “GGCUAGAACUAGUGGAUCCCCCGGCGCCCGGCGGCUCGAGCCCGGGUAAGUGAAAAUAGUCUGCAUGCCGCCGGGCGCCAUGCCUGCAGGUCGACUCUAGAAAACAUG”, the figures for the binding signal with PUM1 PUF domain R6-WWG and with PUM1 PUF domain R6-YWL were 2.56 log2 enrichment (interaction score) and 7.77 log2 enrichment (interaction score), respectively.
